GLD-1 TGE inh: GLD-1/TGE RNA complex disruptors, primary screen, biochemical, fluorescence polarization; Female germline-specific tumor suppressor gld-1 (Caenorhabditis elegans), Q17339; purified GLD-1 + fluorescein TGE RNA; inhibition, % at 5.96 µM; 320,000 tested, 0.44% active; AID 2280, 2010;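 active = percent inhibition above a per-plate cutoff, the plate mean of test compounds plus 3 SD, cut at about 30% in these data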
Bcl-xL primary: inhibitors of human Bcl-xL, primary screen, biochemical, fluorescence polarization, HTS; Bcl-2-like protein 1 (Homo sapiens), Q07817; GST-Bcl-xL / FITC-Bim BH3 peptide fluorescence polarization; inhibition, % at 10.9 µM; 320,000 tested, 0.7% active;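 active = inhibition above the mean of all tested compounds plus 3 SD, cutoff set per campaign, cut at about 30% in these data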;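 also: inhibitors lower millipolarization by displacing the labeled peptide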
Target sequence (Q07817 whole entry, looked up): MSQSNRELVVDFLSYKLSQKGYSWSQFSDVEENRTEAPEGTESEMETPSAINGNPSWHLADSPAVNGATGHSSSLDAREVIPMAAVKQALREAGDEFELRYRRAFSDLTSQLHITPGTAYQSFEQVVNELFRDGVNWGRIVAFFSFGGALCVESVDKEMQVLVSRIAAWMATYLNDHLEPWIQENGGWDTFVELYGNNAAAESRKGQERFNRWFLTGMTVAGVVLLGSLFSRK
Mcl1-Noxa inh: Mcl-1/Noxa binding inhibitors, primary screen, biochemical, TR-FRET, 1536-well; TR-FRET Mcl-1/Noxa peptide binding, 2 h; inhibition, % at 21.7 µM; 220,000 tested, 1.5% active; Induced myeloid leukemia cell differentiation protein Mcl-1 (Homo sapiens), Q07820; AID 1022, 2008;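 active = compounds that cut the protein-peptide binding signal by more than 50% relative to plate controls in a single-dose test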;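 also: His-tagged Mcl-1 with rhodamine Noxa BH3 peptide and terbium anti-His antibody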
Mcl1-Bid inh: Mcl-1/Bid binding inhibitors, primary screen, biochemical, TR-FRET, 1536-well | Induced myeloid leukemia cell differentiation protein Mcl-1 (Homo sapiens), Q07820 | TR-FRET Mcl-1/Bid-Dy647 peptide binding | 220,000 tested, 0.97% active | inhibition, % at 21.7 µM;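 active = compounds that cut the binding signal by more than half at the single screening dose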;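 also: His-tagged Mcl-1 with europium anti-His antibody binding Bid BH3 peptide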
MCL1 BIM primary: inhibitors of MCL1 binding to BIM-BH3, primary screen, biochemical, fluorescence polarization; GST-MCL1 / FITC-Bim-BH3 fluorescence polarization; inhibition, % at 10.9 µM; 320,000 tested, 0.68% active;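 active = inhibition above the mean inhibition of all tested compounds plus 3 SD, set per campaign, cut at about 40% in these data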;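 also: higher means more loss of mP so more displacement of Bim peptide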
Mcl-1 Bim block: inhibitors of Bim peptide binding to Mcl-1, primary screen, biochemical, bead-based flow cytometry, multiplex. Bim peptide-Mcl-1 binding. inhibition, % at 10 µM. 190,000 tested, 0.1% active; in the data active = inhibition above about 40%
BCLXL inh confirm: Bcl-xL inhibitors blocking Bim BH3 binding, confirmation, counter-screen for MCL1 inhibitor project, biochemical, fluorescence polarization. shares compounds with MCL1 BIM primary. GST-Bcl-xL / FITC-Bim BH3 peptide FP binding. inhibition, % at 10.9 µM. 1,700 tested, 54% active;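 active = inhibition above a cutoff equal to the mean inhibition of all tested compounds plus 3 SD, cut at about 30% in these data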
MCL1 BIM confirm: inhibitors of MCL1 binding to BIM-BH3, confirmation, biochemical, fluorescence polarization, triplicate. shares compounds with MCL1 BIM primary. GST-MCL1 / FITC-Bim-BH3 fluorescence polarization. inhibition, % at 10.9 µM. 1,700 tested, 61% active;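 active = inhibition above the average of all tested compounds plus 3 SD, cut at about 40% in these data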
Hits are given with their value; - = inactive; . = not tested or not shown; + = active, no number. Most compounds without a hit are left out; they make up all but 2.3% or so of the library.

SMILES | GLD-1 TGE inh | Bcl-xL primary | Mcl1-Noxa inh | Mcl1-Bid inh | MCL1 BIM primary | Mcl-1 Bim block | BCLXL inh confirm | MCL1 BIM confirm
COC1CCN(C(=O)CC2C(=O)NCCN2CC(C)(C)C)CC1 (stereo unspecified) | - | 45 | - | - | 50 | - | - | -
O=[N+]([O-])c1ccc2c(c1)nnn2-c1ccccc1 | - | - | . | . | - | . | . | .
Nc1cc2c3c(cccc3c1)C(=O)N(CCN1CCCC1)C2=O | 36 | 125 | - | - | 145 | . | 99 | 132
Cn1c(C2CCCCC2)nc2c1c(=O)[nH]c(=O)n2Cc1ccccc1 | - | - | - | - | - | - | . | .
C/C(=N\NC(=O)c1cc(O)ccc1O)c1cccc(NC(=O)c2ccc(Cl)cc2)c1 | - | - | . | . | 48 | . | - | 47
COc1ccc(NC(=O)c2sc3nc(-c4cccnc4)ccc3c2N)cc1 | 69 | 108 | - | 52 | 112 | . | 113 | 137
Clc1ccc(C2Nc3cccc4cccc(c34)N2)cc1 | - | 44 | . | . | 67 | . | - | -
COC(=O)c1ccccc1NC(=O)c1noc2c1CCC2 | - | - | 70 | - | 41 | - | - | 49
CCCP(=O)(CC(=O)O)c1ccccc1 (stereo unspecified) | - | - | - | - | - | - | . | .
Cc1cccc(/N=C/c2c(O)[nH]c3ccccc23)n1 | - | - | - | - | - | - | . | .
COc1ccc(N2CC(C(=O)Nc3nnc(SCC(=O)N4CCCC4)s3)CC2=O)cc1 (stereo unspecified) | - | - | . | . | - | . | . | .
O=C(CN1C(=O)C(=O)N(C2CCCC2)C1=O)NCCc1ccc(F)cc1 | - | . | . | . | . | . | . | .
COc1ccc(NC(=O)C2Cc3ccccc3CN2C(=O)c2ccccc2)cn1 (stereo unspecified) | 55 | 81 | - | - | 77 | - | 75 | 93
CCOc1ccc(N=c2scc(-c3ccccc3)n2CCO)cc1 | - | - | - | - | - | - | . | .
C=CCc1cc(Cl)ccc1OCCOCCNC(C)CC (stereo unspecified) | - | - | - | - | - | - | . | .
CCOC(=O)C/C(C)=N/NC(=O)CNc1cccc(Cl)c1C | - | - | - | - | 43 | - | - | -
C=CCOc1ccc(C2OC34CCCCC3C(C#N)(C#N)C2(C#N)C(=N)O4)cc1 (stereo unspecified) | 75 | 104 | - | - | 115 | - | 76 | 94
CCC(C)C(NC(N)=O)C(=O)Nc1ccc(C(=O)OC)cc1 (stereo unspecified) | - | - | - | - | - | - | . | .
Oc1ccc2nnc3c(Br)cnn3c2c1 | 144 | 175 | . | . | + | . | 168 | +
CCN=c1scc(C)n1/N=C/c1ccc(O)c(O)c1O | - | - | 60 | - | 52 | - | 33 | 57
Cc1ccc(C(c2c(O)nc3n(c2=O)CCS3)c2c(O)nc3n(c2=O)CCS3)cc1 | - | - | - | - | - | - | . | .
CC1(C)Cc2cccc(OCC(=O)OCC(=O)Nc3ccccc3)c2O1 | - | - | . | . | - | . | . | .

Source: PubChem
